The source made the active and inactive calls.
Legend:
Albumin (Bos taurus) = Albumin (Bos taurus) (UniProt P02769); assay: bovine serum albumin binders on microarray, profiling panel, artefact control for SMM control protein annotation, biochemical, small-molecule microarray, Alexa647 label, 635/667 nm fluorescence (AID 1118); conditions: BSA-A647 binding, fluorescence 635 nm, higher = more signal;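 note: score merges 667 nm emission intensity and signal-to-noise per printed compound spot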
[1] = small-molecule microarray binders of probe aXIP, primary screen, biochemical, NeuroSMM set, 635/667 nm fluorescence (AID 1119); conditions: higher = more signal, called active from +8 up or from −8 down;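 note: probe is the protein aXip251-270 applied at 1 µg/mL to compound-printed slides; binding of probe to printed compounds measured as 667 nm fluorescence plus signal to noise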
[2] = small-molecule binders of probe aNOTCH3, primary screen, biochemical, small-molecule microarray, 635/667 nm fluorescence (AID 1120); conditions: higher = more signal;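 note: probe is a biotin-tagged antibody raised against NOTCH3 rather than NOTCH3 protein; score merges spot fluorescence near 667 nm with spot signal to noise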
[3] = small-molecule binders of probe aNOTCH2, primary screen, biochemical, small-molecule microarray, 635/667 nm fluorescence (AID 1121); conditions: higher = more signal;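 note: score merges feature fluorescence read at 667 nm with its signal to noise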
[4] = target: Carbonic anhydrase 2 (Homo sapiens) (UniProt P00918); assay: CAII small-molecule binders, profiling panel, biochemical, small-molecule microarray, Alexa647-labelled CAII (AID 1122); conditions: CAII-A647 binding fluorescence, higher = more signal
[5] = COS7 lysate on small-molecule microarray, probe aHis, 635 nm (AID 1123); conditions: COS7 cell lysate, fluorescence, higher = more signal;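 note: z-score combines 667nm fluorescence intensity with signal-to-noise per printed compound spot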
[6] = compound binding in COS7 lysate, probe aLAP1, primary screen, cell lysate, small-molecule microarray (AID 1124); conditions: probe aLAP1, fluorescence, higher = more signal;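 note: lysate comes from COS7 cells expressing LAP1 and is applied at 0.3 µg/mL; score merges spot fluorescence near 667 nm with signal-to-noise over triplicate slides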
Sam68 (KHDRBS1) = assay: Sam68 small-molecule binders, primary screen, biochemical, small-molecule microarray, 635 nm fluorescence (AID 1125); conditions: small-molecule microarray binding, higher = more signal;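 note: score merges 667 nm channel intensity with signal to noise over triplicate slides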
[7] = tested on: Chordin-like protein 2 (CHRDL2); assay: CHRDL2 small-molecule binders, primary screen, biochemical, small-molecule microarray, 635 nm fluorescence (AID 1126); conditions: small-molecule microarray binding, fluorescence 635 nm; higher = more signal;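 note: printed compound slides probed with Chrdl2 protein at 4 µg/mL for 1 h at 4 C; score merges 667 nm emission intensity with signal to noise over three replicate slides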
[8] = target: Concanavalin-A (Canavalia ensiformis) (UniProt P02866); assay: ConA small-molecule binders, primary screen, artefact control for SMM control protein annotation, biochemical, small-molecule microarray, Alexa647 label, 635 nm (AID 1127); conditions: ConA-A647 binding fluorescence, higher = more signal;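 note: z combines 667 nm emission intensity with signal-to-noise across three replicate slides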
[9] = anti-His antibody binders, primary screen, artefact control for SMM control protein annotation, biochemical, small-molecule microarray, 635 nm fluorescence (AID 1128); conditions: anti-His Alexa647 antibody binding, higher = more signal;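 note: score merges feature fluorescence with signal-to-noise for each printed compound spot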
[10] = tested on: Human papillomavirus type 1a E7 protein (residues 1-88); assay: HPV1a E7 small-molecule binders, primary screen, biochemical, small-molecule microarray, residues 1-88, 635 nm (AID 1129); conditions: small-molecule microarray binding, fluorescence 635 nm; higher = more signal
[11] = target: Focal adhesion kinase 1 (Homo sapiens) (UniProt Q05397); assay: small-molecule microarray binders of FAK, primary screen, biochemical, 635/667 nm fluorescence, BSA, DTT (AID 1130); conditions: PTK2 binding, 635 nm fluorescence, higher = more signal;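 note: composite of spot emission at 667 nm and signal to noise over triplicate slides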
[12] = tested on: Fibrinogen (Alexa647-labelled); assay: fibrinogen binders on compound microarrays, profiling panel, artefact control for SMM control-protein annotation, biochemical, small-molecule microarray, 635/667 nm fluorescence (AID 1131); conditions: fibrinogen-A647 binding fluorescence, higher = more signal;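 note: z-score merges 667 nm fluorescence with per-spot signal-to-noise over triplicate slides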
[13] = target: Follistatin (Homo sapiens) (UniProt P19883); assay: follistatin binders on small-molecule microarrays, primary screen, biochemical, small-molecule microarray, 635/667 nm fluorescence (AID 1132); conditions: FST binding, 635 nm fluorescence, higher = more signal
[14] = target: Fibroblast growth factor 2 (Homo sapiens) (UniProt P09038); assay: FGF2 binders on small-molecule microarrays, primary screen, biochemical, small-molecule microarray, 635/667 nm fluorescence (AID 1133); conditions: small-molecule microarray binding, FGF2, fluorescence 635/667; higher = more signal
[15] = mitochondrial membrane potential change in A549 cells, profiling panel, cell-based, JC-1 fluorescence, basal, 24 h, 100 nL (AID 1138); conditions: higher = more signal;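 note: A549 lung adenocarcinoma cells under basal conditions with no added stimulus; test concentration not given here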
Lefty1 = Lefty1 binders on small-molecule microarrays, primary screen, biochemical, small-molecule microarray, 635/667 nm fluorescence (AID 1139); conditions: small-molecule microarray binding, fluorescence 635/667; higher = more signal
[16] = tested on: wheat germ agglutinin (Triticum aestivum), Alexa647-labelled; assay: wheat germ agglutinin binders on compound microarrays, profiling panel, artefact control for SMM control-protein annotation, biochemical, small-molecule microarray, 635/667 nm fluorescence (AID 1140); conditions: WGA-A647 binding, 635 nm fluorescence, higher = more signal;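 note: score merges 667 nm feature emission with signal to noise over triplicate slides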
[17] = target: Luciferin 4-monooxygenase (Photinus pyralis) (UniProt P08659); assay: firefly luciferase enzyme inhibitors, primary screen, biochemical, luminescence, purified enzyme, 2006 set (AID 1141); conditions: SteadyGlo luminescence, 30 min, higher = more signal, called active from +8 up or from −8 down;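 note: cell-free assay with purified firefly luciferase at 100 ng per well in PBS; test concentration not given here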
Chain of Luciferin 4-monooxygenase (Photinus pyralis) (P08659 whole entry, looked up): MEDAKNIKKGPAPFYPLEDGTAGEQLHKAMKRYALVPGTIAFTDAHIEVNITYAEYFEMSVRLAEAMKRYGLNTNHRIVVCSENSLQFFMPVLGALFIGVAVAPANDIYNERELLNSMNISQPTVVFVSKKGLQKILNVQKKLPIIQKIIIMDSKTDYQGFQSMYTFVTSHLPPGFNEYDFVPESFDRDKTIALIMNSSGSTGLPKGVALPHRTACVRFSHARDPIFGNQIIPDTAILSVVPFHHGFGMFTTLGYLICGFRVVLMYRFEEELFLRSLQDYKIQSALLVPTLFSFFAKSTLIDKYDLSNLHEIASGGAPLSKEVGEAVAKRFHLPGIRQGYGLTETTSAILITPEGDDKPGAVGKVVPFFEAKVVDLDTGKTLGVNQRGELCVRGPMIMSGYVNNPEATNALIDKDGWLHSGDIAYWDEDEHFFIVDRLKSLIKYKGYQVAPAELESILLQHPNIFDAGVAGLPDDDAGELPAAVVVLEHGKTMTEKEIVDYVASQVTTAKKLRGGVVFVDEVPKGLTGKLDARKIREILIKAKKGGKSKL

Chain of Follistatin (Homo sapiens) (P19883 whole entry, looked up): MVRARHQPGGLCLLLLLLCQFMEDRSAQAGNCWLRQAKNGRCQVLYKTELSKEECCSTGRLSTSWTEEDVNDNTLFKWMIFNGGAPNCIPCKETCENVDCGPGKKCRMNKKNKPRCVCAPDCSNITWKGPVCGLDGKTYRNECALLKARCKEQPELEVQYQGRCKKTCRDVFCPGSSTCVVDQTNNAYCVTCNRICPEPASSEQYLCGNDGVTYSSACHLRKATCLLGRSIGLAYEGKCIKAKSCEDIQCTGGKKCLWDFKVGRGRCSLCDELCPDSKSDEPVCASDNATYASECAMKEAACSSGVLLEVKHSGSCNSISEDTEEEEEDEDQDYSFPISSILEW
Chain of Concanavalin-A (Canavalia ensiformis) (P02866 whole entry, looked up): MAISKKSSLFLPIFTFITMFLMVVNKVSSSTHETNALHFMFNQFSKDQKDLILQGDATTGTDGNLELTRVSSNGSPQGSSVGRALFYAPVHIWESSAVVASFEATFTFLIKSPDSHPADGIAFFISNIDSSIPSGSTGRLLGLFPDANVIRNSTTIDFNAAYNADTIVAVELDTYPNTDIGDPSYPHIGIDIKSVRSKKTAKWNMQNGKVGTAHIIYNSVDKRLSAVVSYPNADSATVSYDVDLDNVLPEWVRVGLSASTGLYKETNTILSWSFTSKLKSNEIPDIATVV
Chain of Fibroblast growth factor 2 (Homo sapiens) (P09038 whole entry, looked up): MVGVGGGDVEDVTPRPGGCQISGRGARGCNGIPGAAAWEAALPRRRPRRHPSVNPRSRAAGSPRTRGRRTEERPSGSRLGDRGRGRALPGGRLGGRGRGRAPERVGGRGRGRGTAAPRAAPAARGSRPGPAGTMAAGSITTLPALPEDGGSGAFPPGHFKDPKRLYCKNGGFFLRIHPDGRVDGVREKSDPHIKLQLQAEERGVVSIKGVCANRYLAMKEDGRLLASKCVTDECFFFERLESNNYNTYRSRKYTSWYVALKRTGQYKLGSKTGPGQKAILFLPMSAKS
Chain of Albumin (Bos taurus) (P02769 whole entry, looked up): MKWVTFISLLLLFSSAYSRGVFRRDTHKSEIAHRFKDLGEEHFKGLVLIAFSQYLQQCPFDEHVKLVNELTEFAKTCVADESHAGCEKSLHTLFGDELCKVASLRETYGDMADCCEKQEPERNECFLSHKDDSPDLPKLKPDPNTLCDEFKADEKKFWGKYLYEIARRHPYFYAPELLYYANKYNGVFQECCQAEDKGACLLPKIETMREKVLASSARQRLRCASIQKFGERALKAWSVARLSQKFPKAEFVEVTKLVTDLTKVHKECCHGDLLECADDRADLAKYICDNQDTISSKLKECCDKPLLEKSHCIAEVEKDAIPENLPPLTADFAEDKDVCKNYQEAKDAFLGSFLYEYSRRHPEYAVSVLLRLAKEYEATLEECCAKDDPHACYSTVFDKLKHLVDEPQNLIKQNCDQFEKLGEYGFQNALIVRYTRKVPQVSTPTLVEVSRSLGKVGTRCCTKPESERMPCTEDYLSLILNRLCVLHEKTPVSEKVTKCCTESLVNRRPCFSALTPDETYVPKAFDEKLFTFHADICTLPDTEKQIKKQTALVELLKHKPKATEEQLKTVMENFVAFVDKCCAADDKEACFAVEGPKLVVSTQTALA
Chain of Focal adhesion kinase 1 (Homo sapiens) (Q05397 whole entry, looked up): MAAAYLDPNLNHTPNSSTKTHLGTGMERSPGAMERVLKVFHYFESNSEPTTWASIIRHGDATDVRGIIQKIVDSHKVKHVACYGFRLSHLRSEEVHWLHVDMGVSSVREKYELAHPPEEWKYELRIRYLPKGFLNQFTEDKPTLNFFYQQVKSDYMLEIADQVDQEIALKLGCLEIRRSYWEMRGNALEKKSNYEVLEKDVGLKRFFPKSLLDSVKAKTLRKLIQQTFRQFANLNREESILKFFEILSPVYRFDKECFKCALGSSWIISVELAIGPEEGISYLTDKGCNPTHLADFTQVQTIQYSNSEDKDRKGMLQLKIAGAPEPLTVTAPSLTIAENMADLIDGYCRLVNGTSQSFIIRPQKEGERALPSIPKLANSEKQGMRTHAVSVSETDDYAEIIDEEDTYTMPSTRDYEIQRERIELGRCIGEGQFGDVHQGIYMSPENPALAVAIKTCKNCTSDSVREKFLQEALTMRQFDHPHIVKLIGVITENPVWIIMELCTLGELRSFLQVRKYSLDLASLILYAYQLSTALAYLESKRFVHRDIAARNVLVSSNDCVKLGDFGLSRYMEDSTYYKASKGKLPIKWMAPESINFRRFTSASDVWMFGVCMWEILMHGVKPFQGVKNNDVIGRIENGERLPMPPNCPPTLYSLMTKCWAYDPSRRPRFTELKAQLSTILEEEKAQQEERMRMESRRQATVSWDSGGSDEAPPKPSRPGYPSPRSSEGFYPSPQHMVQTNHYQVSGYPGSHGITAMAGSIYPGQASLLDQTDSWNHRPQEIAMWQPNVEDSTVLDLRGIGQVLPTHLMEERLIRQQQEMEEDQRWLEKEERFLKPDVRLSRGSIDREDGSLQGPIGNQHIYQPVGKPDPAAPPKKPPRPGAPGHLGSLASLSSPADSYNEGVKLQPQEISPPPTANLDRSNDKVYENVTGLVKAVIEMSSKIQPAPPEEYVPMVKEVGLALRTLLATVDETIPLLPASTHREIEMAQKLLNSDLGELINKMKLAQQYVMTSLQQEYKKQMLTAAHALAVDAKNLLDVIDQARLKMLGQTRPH

Row | SMILES | composite z-score (Albumin (Bos taurus)) | composite Z-score [1] | composite z-score [2] | composite z-score [3] | composite z-score [4] | composite z-score [5] | composite z-score [6] | composite z-score (Sam68 (KHDRBS1)) | composite z-score [7] | composite z-score [8] | composite z-score [9] | composite z-score [10] | composite z-score [11] | composite z-score [12] | composite z-score [13] | composite z-score [14] | z-score [15] | composite z-score (Lefty1) | composite z-score [16] | z-score [17]
1 | O=c1c2ccc(Br)cc2nc(-c2ccccc2)n1Cc1cccc(O)c1 | 0.757 | 0.906 (inactive) | 0.103 | 0.138 | 0.711 | 1.46 | 1.3 | 0.772 | 0.182 | 0.988 | 0.741 | 0.988 | 0.551 | 0.671 | 0.346 | 0.283 | 0.836 | -0.0693 | 1.05 | -0.273 (inactive)
2 | CCCC=C(CCC)[C@@H](NC(=O)Cc1ccccc1)c1ccc(C(=O)OC)cc1 | 0.506 | 0.0119 (inactive) | 0.934 | 0.0754 | 0.405 | 1.69 | 0.615 | 0.844 | 0.549 | 0.31 | 1.2 | 0.821 | 0.563 | 0.714 | 0.28 | 0.0515 | -0.298 | -0.365 | 1.03 | 1.54 (inactive)
3 | O=C(C=C(CC(O)c1cccc(Cl)c1)OCCF)OCCF (stereo not given) | 0.912 | -0.361 (inactive) | -0.0903 | -0.0746 | 0.0119 | 0.143 | 0.624 | -2.33 | -0.594 | -0.444 | -0.144 | -1.59 | -0.401 | -1.35 | -0.885 | -0.576 | 0.0691 | -0.94 | -0.442 | 0.364 (inactive)
4 | CN(C)CCCC[C@@H]1NC(=O)[C@H]2C[C@@H](C(=O)NCCCCCCNC(=O)CS)[C@@H](c3ccc(O)cc3)N2C1=O | 0.468 | -0.131 (inactive) | -0.159 | -0.14 | 0.802 | 2.66 | 0.957 | 0.457 | -0.0412 | -0.263 | 0.135 | 0.0218 | 1.05 | -0.934 | 1.32 | 0.804 | -0.685 | 0.628 | -0.149 | 0.78 (inactive)
5 | C=C(COC)C(=O)CC[C@H](OC(=O)c1ccccc1-c1ccccc1C(=O)O)c1ccc(CO)o1 | -0.701 | 0.403 (inactive) | -0.203 | -0.14 | 0.365 | -0.264 | 0.134 | 0.807 | 0.55 | 0.332 | 0.581 | 0.154 | 0.36 | -0.576 | 1.35 | 1.66 | -0.666 | 1.5 | -0.2 | -0.846 (inactive)
6 | CC(C)=CCCC(C)=CC(O)C1C=CC2C(=O)N(c3ccccc3)C(=O)C2N1Nc1ccc([N+](=O)[O-])cc1 (stereo not given) | 1.01 | 0.649 (inactive) | 0.155 | -0.0697 | 0.856 | 2.77 | 0.167 | 1.35 | -1 | 1.14 | 0.987 | 1.22 | 0.954 | 1.02 | 1.03 | -0.151 | -0.78 | 0.253 | 0.969 | 0.453 (inactive)
7 | O=C1O[C@H](c2ccccc2)[C@H](c2ccccc2)N2[C@H]1[C@@H](C(=O)N1CCN(c3ncccn3)CC1)[C@]1(C(=O)Nc3ccc(C#CCCO)cc31)[C@H]2c1ccccc1OCCO | 0.759 | -0.215 (inactive) | -0.0918 | -0.0533 | 0.556 | 2.03 | 1.38 | 1.3 | 0.231 | 1.11 | 1.55 | 1.2 | 0.358 | 0.869 | 0.618 | 1.29 | 0.91 | 0.151 | 1.02 | -0.682 (inactive)
8 | CN(C)C(=O)[C@@]1(CCC(=O)OC(C)(C)C)COC(c2ccc(OCCCO)cc2)=N1 | 0.655 | 0.142 (inactive) | -0.119 | -0.0508 | 0.841 | 3.29 | 0.723 | 0.502 | -1.46 | 0.673 | 0.282 | 1.11 | 1.63 | -0.254 | 0.625 | -0.357 | -0.191 | -0.235 | 0.334 | 0.995 (inactive)
9 | C=CCN1C(=O)[C@@]2(O[C@@H](CCO)[C@H]([Si](C)(C)c3ccc(OC)cc3)[C@H]2C)c2cc(NC(=O)[C@H](C)O)ccc21 | 0.489 | 0.0001 (inactive) | -0.0343 | -0.126 | 0.63 | 1.68 | 0.231 | 1.31 | -0.0585 | 0.584 | 2.01 | 1.19 | 1.38 | 0.114 | 0.346 | 0.0211 | 2.74 | 0.582 | 0.98 | -0.676 (inactive)
10 | O=C1O[C@H](c2ccccc2)[C@H](c2ccccc2)N2[C@H]1[C@@H](C(=O)N1CCN(c3ncccn3)CC1)[C@]1(C(=O)Nc3ccc(C#CCCO)cc31)[C@H]2c1ccc(OCCO)cc1 | 0.612 | 1.38 (inactive) | 0.255 | -0.0633 | 0.296 | 1.96 | 0.924 | 1.3 | 0.944 | 1.11 | 2.06 | 1.2 | 0.372 | 0.934 | 1.36 | 0.597 | -0.756 | 1.57 | 0.772 | -0.713 (inactive)
